# Compound activity: PubChem BioAssay, National Center for Advancing Translational Sciences (NCATS)
# Pf growth 48h – inhibits P. falciparum growth in the first generation, 48 h. P. falciparum luciferase growth in erythrocytes, 48 h. Potency, µM (series often up to 28.7 µM), most hits filed as inhibitors. 310,000 tested, 5.9% active. AID 504832
#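 Compounds are pin-transferred into medium, infected erythrocytes (2% hematocrit, 0.1% parasitemia final) are added, and plates sit one parasite generation at 37 C in 5% CO2. Detection reagent is then added and luminescence measured.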
# HCMV antiviral – human cytomegalovirus inhibition; HFF cells, HCMV-luciferase reporter, 72 h; hits give low values; activity change, negative = inhibition, % at 57.5 µM; 410,000 tested, 4.5% active; AID 1259415; in the data active means activity change below about -60%; inconclusive means no clear call, values can overlap the other calls; inactive means above about -39%
#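 Cell-based, HFFs, 1000 cells/well, 16 h 37C; cpds in DMSO + HCMV-luc, MOI 1 PFU/cell; 72 h 37C; OneGlo luminescence after 5 min RT; norm. to buffer vs Salinomycin 10uM.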
# Pf growth 96h – P. falciparum growth inhibition at 96 hour, primary screen for plastid delayed-death inhibitors. P. falciparum luciferase reporter growth, 96 h. Potency, µM (series often up to 28.7 µM), actives largely listed as inhibitors. 320,000 tested, 6.9% active
#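 Plates of compound plus infected erythrocytes (2% hematocrit, 0.05% parasitemia final) incubate 96 hours, 37 C, 5% CO2. Detection reagent added; reduced luminescence from the parasites' luciferase reporter flags inhibition.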
# HCV inh – blocks hepatitis C virus | Huh7.5.1 HCVcc-Cre infection, luciferase reporter, 44 h | Potency, µM (doses to about 41.8 µM), usual class: inhibitors | 340,000 tested, 3.4% active | AID 651820
#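 A cell-based infection assay in which seeded cells (1,000 per well) receive test compound after 4 h, are inoculated with HCVcc-Cre at approximately 0.5 moi, and are incubated 44 h before luminescence detection.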
# Lassa entry inh – inhibitors of Lassa virus binding or cell entry. Potency, µM (titrated, usually from 37.9 µM), most hits filed as inhibitors. AID 540256. 300,000 tested, 1.2% active. Lassa virus pseudotype entry inhibition, cell reporter; calls by dose curve; tested in HEK293 cells; further: nearly all actives have a fitted effect of over 50% in size
# MARV entry inh – inhibitors of Marburg virus binding or cell entry. Marburg virus pseudotyped entry inhibition, cell reporter. Potency, µM (titrated, usually from 37.8 µM), most hits filed as inhibitors. 300,000 tested, 1.8% active. AID 540276; calls by dose curve; tested in HEK293 cells
# Numbers stand for hits; – = inactive; ? = inconclusive; · = no result given; ! = not active in a repeat; [ ] = remark or other dose. Compounds with a hit are over-represented: about 14% of the library has one in this group of screens. Unless noted, the call rests on the fitted dose curve; in most records, active means well fitted inhibition curve with a large enough effect; inconclusive means small, poorly fitted or top-dose-only effect, or another doubt; inactive means no such curve, though single readings can be large or run the other way.
SMILES,Pf growth 48h,HCMV antiviral,Pf growth 96h,HCV inh,Lassa entry inh,MARV entry inh
O=C1OC(c2cccs2)Sc2ccccc21 (stereo not drawn),·,–,·,·,·,·
FC(F)(F)c1cccc(NC(=S)Nc2ccc(Cl)c(Cl)c2)c1,–,–,8.28µM,–,?,?
S=C(NCCC(c1ccccc1)c1ccccc1)Nc1ccccc1Cl,?,–,4.7µM,–,–,–
COc1ccc(NC(=O)c2c(NC(=O)CNCc3ccco3)sc3c2CCC3)c(OC)c1,?,–,–,?,–,–
CCOc1ccccc1N1Cc2ccccc2C1,7.4µM,–,·,–,–,–
CC(Sc1nnc(COc2ccc([N+](=O)[O-])cc2)n1-c1ccccc1)C(=O)O (stereo not drawn),–,·,9.28µM,–,–,–
O=C1COCc2cc(-c3cccnc3)ccc2N1Cc1ccc2c(c1)OCO2,·,–,·,·,·,·
COc1ccccc1N1CCN(C(c2ccccc2)c2nnnn2CCc2ccccc2)CC1 (stereo not drawn),10µM,?,–,?,?,?
COc1ccc(/C=C/CN2CCC(Oc3ccc(C(=O)N4CCCCC4)cc3)CC2)cc1,?,–,?,–,–,?
C[C@@H]1CN([C@@H](C)CO)C(=O)CCCn2cc(nn2)CO[C@H]1CN(C)C(=O)Nc1ccccc1F,·,–,·,·,·,·
Clc1cccc(N2CCN(Cc3nc(-c4ccccc4)no3)CC2)c1,–,–,5.9µM,–,·,·
Cc1ccccc1Cn1cc(NC(=O)CSc2nc3c(c(C(F)(F)F)n2)CCc2ccccc2-3)cn1,?,–,?,13µM,–,?
Cc1ncc(C[n+]2csc(CCOC(=O)CC34CC5CC(CC(C5)C3)C4)c2C)c(N)n1,?,–,–,?,–,–
Cc1cc(C(c2nnnn2Cc2ccccc2)N2CCOCC2)c(C)n1-c1ccc2c(c1)OCO2 (stereo not drawn),9.3µM,·,–,–,?,–
Cc1c(Cl)cccc1NC(=O)CN1CCN(CCO)CC1,–,–,–,–,–,–
COC1CC2CCC(C)[C@](O)(O2)C(=O)C(=O)N2CCCCC2C(=O)OC(C(C)CC2CCC(O)C(OC)C2)CC(=O)C(C)/C=C(/C)C(O)C(OC)C(=O)C(C)CC(C)C=CC=C/C=C\1C (stereo partly drawn),3.79µM,·,1.9µM,·,·,·
FC(F)(F)c1ccccc1NC(=S)NC1CCN(Cc2ccccc2)CC1,?,–,?,–,–,?
Cc1ccc(SCCNC(=O)c2ccccc2)cc1,?,–,?,–,–,–
Nc1ccccc1N1C(=O)c2ccccc2C1=O,·,–,·,·,·,·
COc1cccc(N2CCN(C(=O)CC(C)(C)CC3=NS(=O)(=O)c4ccccc4N3)CC2)c1,?,-71.6,?,11.2µM,?,–
COc1ccc(N(C(=O)c2snc(C(N)=O)c2N)C(C(=O)NC2CCCC2)c2ccc3ncccc3c2)cc1 (stereo not drawn),?,-89.2,–,?,?,?
COCC(=O)N1CCC(Oc2ccc(C(=O)NCCCC3CCCC3)cc2)CC1,–,–,7.38µM,?,–,?
CCn1cc(C2=NCC(C)O2)c2ccccc21 (stereo not drawn),–,–,?,14µM,–,–
CCc1cc(=O)oc2cc(C)cc(OCC(=O)NCc3ccccn3)c12,–,–,?,–,·,·
COc1ccccc1NC(=O)c1ccc(S(=O)(=O)N2CCCC(C)C2)cc1 (stereo not drawn),–,-64,–,?,–,–
SMILES,Pf growth 48h,HCMV antiviral,Pf growth 96h,HCV inh,Lassa entry inh,MARV entry inh
COc1ccc(C(=O)NCCc2csc(-c3ccc(Cl)cc3)n2)cc1,·,?,·,·,–,·
O=C(COC(=O)CNC(=O)c1ccco1)Nc1ncc(Cl)cc1Cl,–,-100,–,–,·,·
Cc1onc(-c2ccc(Cl)cc2)c1-c1ccnn1S(=O)(=O)c1cccc(C(F)(F)F)c1,1.7µM,–,3.3µM,?,–,10µM
Cc1cc(/C=N/n2c(COc3ccccc3)nc3ccccc3c2=O)c(O)c([N+](=O)[O-])c1,–,-63,–,?,?,?
O=C(OCc1cn([C@@H]2CN(CC3CCCCC3)[C@@H](c3ccccc3)C[C@H]2O)nn1)c1ccccc1,·,–,·,·,·,·
CSc1nc(N)nc(SCC(=O)OC(C)C)c1C#N,–,-108,–,–,–,–
COc1cccc2c1nc(C)c1cc(C)oc12,–,–,–,5.6µM,–,–
COc1cccc(-c2cc(NC=O)c3ncc(-c4ccc(F)c(Cl)c4)n3c2)c1,·,–,·,·,·,·
CC(SCc1ccccc1)C(=O)N/N=C/c1cc2c(cc1Br)OCO2 (stereo not drawn),–,–,?,–,23µM,?
CCOC(=O)N[C@@H](Cc1cccnc1)C(=O)N1CCC[C@H]1C(=O)NCCc1ccccc1Cl,·,–,·,·,·,·
Cc1nc2cccnc2n1-c1cccc(C(=O)NCCN(C)C)c1,·,–,·,·,–,·
CC(C)CON=C1C[C@@H](O)[C@@H](O)[C@@H]2[C@H]3C(=O)N(C[C@@H]4CCCO4)C(=O)[C@@H]3CC[C@@H]12,·,·,·,·,·,–
COc1ccc(C(CC(=O)Nc2ccc(Cl)cc2F)NC(=O)C(F)(F)F)cc1 (stereo not drawn),–,-89,–,–,–,–
N#C/C(=N\Nc1cccc([N+](=O)[O-])c1)C(=O)c1ccc(Br)cc1,?,-101,?,10µM,·,?
COc1ccc(-n2nc([N+](=O)[O-])c(=NCCc3ccc(OC)c(OC)c3)n2O)cc1,–,?,–,13µM,?,?
CCN(CC)S(=O)(=O)c1ccc(NN=C2CCN(C)CC2)c([N+](=O)[O-])c1,–,–,?,–,?,–
FC(F)Oc1ccc(/C=N/n2c(Cc3ccc(Br)cc3)n[nH]c2=S)cc1,?,–,?,–,5.01µM,–
CCN(CC)C(=O)c1sc2c(c1C)c(=O)n(-c1ccc(Cl)c(Cl)c1)c(=O)n2Cc1cc(=O)n2c(C)cccc2n1,·,–,·,·,–,·
COc1ccccc1C(=O)NC1(C(F)(F)F)C(=O)NC(C)=C1C#N (stereo not drawn),·,–,·,·,–,–
Cc1oncc1C(=O)Nc1ccc(C(F)(F)F)cc1,?,-69,4.5µM!,–[8.37 µM],?,7.1µM
COc1ccc(/C=N/NC(=O)c2ccc(NC(=O)c3ccccc3Br)cc2)cc1,–,-91.3,–,?,18.4µM,–
O=C1CCSc2ccc(S(=O)(=O)Nc3cccc(C(F)(F)F)c3)cc2N1,·,–,·,·,–,·
COc1ccc(C(CNC(=O)Cc2ccccc2F)N2CCCCC2)cc1 (stereo not drawn),–,?,–,–,–,–
COc1ccc(N2C(=O)CC(c3ccccc3)C2=O)cc1 (stereo not drawn),–,–,–,–,–,–
O=C(CNC(=O)OCc1ccccc1)Nc1ccc(F)cc1,–,–,–,–,·,·
CC#CC#Cc1cccc(=O)o1,11.7µM,-88.9,10.4µM,?,·,·
Oc1ccc(CN2CCCCC2)nc1-c1ccccc1,0.522µM,–,?,–,–,–
CCOc1ccccc1-c1nc(-c2cc3ccc(C)cc3[nH]c2=O)no1,9.3µM,–,–,?,–,–
O=c1c2ccccc2nc(/C=C/c2ccc([N+](=O)[O-])o2)n1-c1ccc(O)cc1,9.28µM,-100.5,?,?,?,3.16µM
CCSc1nnc(-c2ccc(C)cc2)c2ccccc12,–,-62,–,?,?,?
